Structures are written as SMILES. The campaign covered roughly 4,400 compounds. About 390 (8.9%) showed an effect of 50% or more. Many of the other results were omitted from the sample, so strong results are more common in it than they were.

The test system of this assay is Trypanosoma brucei. As to the kind of experiment: DNDI: Inhibition of Human African Trypanosomiasis, SBRI 427, in vitro at 2 ug.mL-1. The class given is functional.
Consider `COc1ccc(Oc2nc(C)ccc2/C(=N/O)NCCN2CCCC2)cc1`, for which the “% inhibition” value was -2%.

As to `COc1cc(-c2nc(CN3CCN(c4cc(C)nc5ccccc45)CC3)co2)cc(OC)c1OC`, the “% inhibition” value turned out to be 10%.

On to `N#CCCN(Cc1coc(-c2cccc(F)c2)n1)CC1CCCO1` (stereo not drawn), for which the “% inhibition” value was determined as -9%.

`COc1cccc(CN/C(=N\O)c2cccnc2Oc2c(F)cccc2F)c1`: the “% inhibition” value was 17%.

As for `CC1CC(C)CN(Cc2coc(-c3ccc(Br)cc3)n2)C1` (stereo not drawn), the “% inhibition” value worked out at -5%.

As for `CC1CC(N/C(=N\O)c2cccnc2Oc2ccccc2OC(C)C)CC(C)(C)C1` (stereo not drawn), the “% inhibition” value amounted to 99%.

As for `CC(C)COc1ncccc1/C(=N/O)Nc1ccccc1`, the “% inhibition” value was 5%.

As to `O/N=C(\NCC1CCCCC1)c1ccc(Oc2ccc(F)cc2)nc1`, the “% inhibition” value is given as 28%.

For `c1ccc(C(c2ccccc2)N2CCN(Cc3coc(-c4ccco4)n3)CC2)cc1`, the “% inhibition” value was 0%.

As for `Cc1ccc(C(C)C)c(Oc2cc(/C(=N/O)N3C(C)CCC3C)ccn2)c1` (stereo not drawn), the “% inhibition” value stood at 8%.

`CN(Cc1coc(-c2ccc(O)cc2)n1)C(c1ccccc1)c1ccccc1`: the “% inhibition” value is given as -30%.

For the compound `Cc1ccc(/C(=N/O)N2CCCCC2)c(Oc2ccc3oc4ccccc4c3c2)n1`, the “% inhibition” value is listed as 7%.

For `CC1CCCCC1NCc1coc(-c2ccccc2Cl)n1` (stereo not drawn), the “% inhibition” value was -2%.

Take `CC1CC(C)CN(/C(=N\O)c2ccnc(Oc3ccc(Cl)cc3)c2)C1` (stereo not drawn): the “% inhibition” value came out at 67%.

`Brc1ccccc1-c1nc(CNCCN2CCOCC2)co1`: the “% inhibition” value stood at 9%.

In the case of `CC1CCC(N/C(=N\O)c2ccc(Oc3c(F)c(F)cc(F)c3F)nc2)CC1` (stereo not drawn), the “% inhibition” value was 17%.

In the case of `CN(Cc1ccccc1)Cc1coc(-c2cccc3ccccc23)n1`, the “% inhibition” value is listed as -2%.

As for `Cc1cccc(CNCc2coc(-c3cccc(C)c3)n2)c1`, the “% inhibition” value came to -10%.

Regarding `Cc1ccc(CCNCc2coc(-c3cccc(F)c3)n2)cc1`, the “% inhibition” value is on record as -9%.

`CCOc1ccccc1-c1nc(CNCc2ccc(C(F)(F)F)cc2)co1`: the “% inhibition” value was 6%.

For the compound `O/N=C(\NC1CCCCC1)c1ccc(Oc2cc(Cl)ccc2Cl)nc1`, the “% inhibition” value was 98%.

For the compound `Cc1ccc(-c2nc(CN3CCC(N4CCCCC4)CC3)co2)cc1`, the “% inhibition” value was 3%.

`CCN(CC)c1cccc(Oc2ncccc2/C(=N/O)NCC2CC2)c1`: the “% inhibition” value was determined as 6%.

For the compound `O/N=C(/c1ccnc(Oc2ccc(Cl)cc2)c1)N1CCCCC1`, the “% inhibition” value is on record as 23%.

In the case of `CC(C)c1ccc(Oc2ncccc2/C(=N/O)NCc2ccco2)cc1`, the “% inhibition” value is given as 96%.

With `O/N=C(\NCc1ccccc1)c1ccc(Oc2c(F)c(F)cc(F)c2F)nc1`, the “% inhibition” value is recorded as 30%.

Turning to `CCc1ccc(Oc2ncccc2/C(=N/O)n2ccnc2)cc1`, the “% inhibition” value is on record as 3%.

For `CN(C)CCCNCc1coc(-c2ccc(F)cc2)n1`, the “% inhibition” value came to 73%.

Take `CCC(C)(C)N/C(=N\O)c1cccnc1Oc1ccc2ccccc2c1`: the “% inhibition” value was determined as 99%.

Take `Cc1cc(C)cc(CN/C(=N\O)c2ccc(Oc3cccc(C)c3)nc2)c1`: the “% inhibition” value came out at 19%.

As to `COC(=O)C1CCN(/C(=N\O)c2cccnc2OCc2ccccc2)CC1`, the “% inhibition” value came to 61%.

In the case of `CCCc1nccn1Cc1coc(-c2cccc(F)c2)n1`, the “% inhibition” value was determined as 5%.

On to `CCCCNCc1coc(-c2ccc(C(C)(C)C)cc2)n1`, for which the “% inhibition” value is reported as 99%.

The values above are taken from ChEMBL document CHEMBL1857833, “Screening and optimization of specific chemical series against human African Trypanosomiasis (HAT)”.
